# FECH inh = inhibitors of human ferrochelatase | hit rate 3.3% among 20,000 | calls only at 10 µM (by protocol) | purified FECH, Ni-mesoporphyrin absorbance 550 nm;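 active means enzyme reaction rate more than 3 SD below the solvent-only control wells on the same plate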;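 further: lower slope than DMSO wells means FECH inhibition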
# * marks the source's active call; other numbers are inactive results; i = inactive; + = active, no number. This excerpt belongs to a sample that is enriched for hits.
SMILES,FECH inh
CN(CCCc1cnn(C)c1)Cc1ccnc2ccccc12,i
COc1ccc(Cl)cc1S(=O)(=O)N1CCN(Cc2nc3cccnc3n2-c2ccccc2)CC1,i
CCOC(=O)c1cc2n(n1)CC(C)(C(=O)NCCC(C)C)N(c1cc(C)cc(C)c1)C2=O (stereo unspecified),+
O=C(Nc1nc2n(n1)C(c1ccccc1)C=C(c1ccc(Cl)cc1)N2)c1ccc(Cl)cc1 (stereo unspecified),i
COc1ccc(CNS(=O)(=O)c2ccc(C(=O)N(C)C)s2)cc1,i
C1CCC(c2nc(CNC3CSCCSC3)no2)C1,i
O=C(CSc1ccncc1)N1CCCC(c2ccccc2)C1 (stereo unspecified),i
COC(=O)c1sc(NC(=O)CN2CCCC2Cn2cccn2)nc1C (stereo unspecified),i

# Bioassay records (PubChem BioAssay)
